Only some compounds are listed: those with a hit (about 3.4% of all), similar ones and a draw of the others.
TEAD-YAP inh: TEAD-YAP interaction inhibition; inhibition, % at 9.12 µM; 640,000 compounds, 1.4% hits; HEK-TIYL cells, TEAD-Gal4/YAP UAS-luciferase luminescence; in the data active means inhibition above about 32%
FBW7 act: human FBW7 E3 ligase activation, primary screen; Q969H0; AlphaScreen FBW7–phospho-cyclin E peptide binding, activator screen; normalized activity (activation), % at 26.1 µM; 650,000 compounds, 0.13% hits; AID 1259310; in the data active means normalized activity above about 1.9%;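 further: purified mutant Fbw7 with reduced substrate affinity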
MITF inh: blocks human microphthalmia-associated transcription factor. O75030. AlphaScreen MITF homodimerization, bead proximity signal. inhibition, % at 2.6 µM. 650,000 compounds, 0.91% hits. AID 1259374; in the data active means inhibition above about 50%
GPR151 activ: human GPR151 activation. PathHunter beta-arrestin GPR151 cells, luminescence. activation, % at 11.2 µM. 650,000 compounds, 1% hits; in the data active means activation above about 4.9%
GPR151 confirm: human GPR151 activation, confirmation screen | shares compounds with GPR151 activ | activation, % at 11.2 µM | 6,700 tested, under 10 active | GPR151 PathHunter beta-arrestin cells, luminescence, 90 min; % of EA-reagent control over plate median;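 active means mean percent activation across replicates above the confirmation screen cutoff of 4.91%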
GPR119 counter: activates human GPR119 in a GPR151 counter-screen; shares compounds with GPR151 activ; GPR119 PathHunter beta-arrestin cells, luminescence, 90 min; 0 = compound-well median, 100 = enzyme-acceptor control; activation, % at 11.2 µM; 6,700 compounds, 0.3% hits;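 active means mean percent activation in the counterscreen above 29.09%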;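 further: counterscreen on off-target GPR119 to flag nonselective hits from the GPR151 activator screen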
Target sequence (Q8TDV5 whole entry, looked up): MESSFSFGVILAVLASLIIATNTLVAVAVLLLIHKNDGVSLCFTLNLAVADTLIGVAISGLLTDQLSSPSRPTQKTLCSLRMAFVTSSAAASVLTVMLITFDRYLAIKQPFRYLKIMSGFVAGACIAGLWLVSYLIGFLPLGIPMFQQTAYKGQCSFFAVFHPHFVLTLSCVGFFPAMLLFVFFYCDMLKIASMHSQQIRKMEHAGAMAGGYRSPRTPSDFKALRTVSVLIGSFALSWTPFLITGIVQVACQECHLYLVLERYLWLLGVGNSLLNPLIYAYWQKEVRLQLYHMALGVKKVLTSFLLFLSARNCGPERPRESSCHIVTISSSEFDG
Each line names hits and unclear results; the compound was inactive in the other large screens (follow-up assays come after a bar, where shown).

Cc1ccc2c(c1)CN(CCNC(=O)CCOc1ccccc1)CC(C)O2 (stereo unspecified)	none
Cc1ccc(NC(=O)c2cccc(S(=O)(=O)Nc3cccc(C(=O)O)c3)c2)cc1	GPR151 activ 6.4 | GPR151 confirm inactive | GPR119 counter inactive
C=C(C)CSc1n[nH]c(=O)[nH]c1=O	none
CN(C)S(=O)(=O)c1ccc(C(=O)OCCCC(=O)c2ccc(F)cc2)cc1	GPR151 activ 11 | GPR151 confirm inactive | GPR119 counter inactive
O=C(Nc1ccc(-c2nc3ccc(NC(=O)c4ccco4)cc3[nH]2)cc1)c1ccco1	none
COc1cccc(C2NC(C(=O)O)CS2)c1 (stereo unspecified)	none
CCCC1=NN2C(=N)/C(=C/c3ccc(-c4ccc(C(=O)OCC)cc4)o3)C(=O)N=C2S1	GPR151 activ 5.2 | GPR151 confirm inactive | GPR119 counter inactive
O=C(c1cccc(Br)c1)N1CCN(c2ccc([N+](=O)[O-])c(N3CCCCC3)c2)CC1	none
Cc1cccc(Oc2coc3cc(OCc4ccc(Br)cc4)ccc3c2=O)c1	none
OC(CNC1CCCC1)COc1ccc2c(c1)CCC2 (stereo unspecified)	GPR151 activ 12.0 | GPR151 confirm inactive | GPR119 counter inactive
COc1ccc(CC(=O)Nc2ccc(N3CCC(NCCn4ccnc4)CC3)cc2)cc1	none
Cc1ccc(C(=O)O/N=C(\N)c2cccc([N+](=O)[O-])c2)cc1C	none
CCOc1cc(CN2CCc3nnc(C(NS(C)(=O)=O)C(C)C)n3CC2)ccc1O (stereo unspecified)	GPR151 activ 8.1 | GPR151 confirm inactive | GPR119 counter inactive
CC(C)c1ccc(/C=C2\CC/C(=C\C=N\N(C)C)C2=O)cc1	none
O=C(Nc1ccccc1C(F)(F)F)c1ccc(F)c(S(=O)(=O)N2CCN(c3ccccc3F)CC2)c1	none
O=C(Cc1ccc(Cl)cc1Cl)N1CCN(c2ccc(O)cc2)CC1	GPR151 activ 5.2 | GPR151 confirm inactive | GPR119 counter inactive
CNc1nc(-c2ccc3c(c2)CCN3S(C)(=O)=O)cs1	GPR151 activ 6.8 | GPR151 confirm inactive | GPR119 counter inactive
Cc1cccc(CN2CCN(Cc3nc(-c4ccc(F)cc4)cs3)CC2CCO)n1 (stereo unspecified)	GPR151 activ 10.1 | GPR151 confirm inactive | GPR119 counter inactive
CCOC(=O)CN(Cc1cccs1)S(=O)(=O)c1c(C)cc(C)cc1C	none
CCOc1ccccc1CN1CCN(C2CCN(c3ccccc3F)CC2)CC1CCO (stereo unspecified)	GPR151 activ 11 | GPR151 confirm inactive | GPR119 counter inactive
